In the library only some 5.8% were active in any assay of this set; here they are far more common.
GBA mod – human lysosomal glucosylceramidase modulation; P04062; purified enzyme, resorufin glucoside fluorescence (screen aimed at inhibitors), 20 min; hit rate 1.1% among 48,000; Potency, µM; in the data active means potency below about 15 µM; inconclusive means mostly about 16 µM to 33 µM;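 further: the screen sought inhibitors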
Target sequence (P04062 whole entry, looked up): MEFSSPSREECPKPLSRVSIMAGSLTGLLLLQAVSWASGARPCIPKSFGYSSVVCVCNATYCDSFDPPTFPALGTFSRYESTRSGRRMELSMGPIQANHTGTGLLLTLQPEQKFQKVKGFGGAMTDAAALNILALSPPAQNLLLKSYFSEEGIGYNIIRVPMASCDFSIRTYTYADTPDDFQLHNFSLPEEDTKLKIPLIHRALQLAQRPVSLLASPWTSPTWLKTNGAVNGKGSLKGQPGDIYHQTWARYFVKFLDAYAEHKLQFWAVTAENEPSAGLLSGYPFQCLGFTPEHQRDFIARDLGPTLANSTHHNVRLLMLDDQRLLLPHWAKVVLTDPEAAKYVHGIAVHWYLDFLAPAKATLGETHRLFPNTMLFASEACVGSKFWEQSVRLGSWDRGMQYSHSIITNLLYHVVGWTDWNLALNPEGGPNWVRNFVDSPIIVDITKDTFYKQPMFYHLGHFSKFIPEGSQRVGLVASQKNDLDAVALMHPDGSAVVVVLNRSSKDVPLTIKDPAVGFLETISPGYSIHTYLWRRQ
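Wild-type enzyme at 0.2 nM final in 50mM citric acid/KH2PO4, 10mM sodium taurocholate, 0.01% tween-20, pH 5.9, with resorufin beta-D-glucopyranoside at 30 uM final. Compounds titrated, 20 min at RT, red fluorescence read; AC50 from titration.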
HEK293 cAMP cs – raises cAMP in parental HEK293 cells, TSHR agonist counter-screen | hit rate 2.5% among 73,000 | parental HEK293 CNG cAMP sensor, membrane potential fluorescence | Potency, µM (highest dose often 57.1 µM), inactives show top-dose activation, most hits filed as activators; further: % of control where 0% means no effect; nearly all actives have a fitted effect of over 55% in size
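Parental HEK 293 cells stably expressing a modified CNG channel (no TSHR) report cAMP rise as membrane depolarization. Membrane potential dye with 100 uM RO 20-1724 was loaded for 60 min at room temperature, then compound added for 30 min; fluorescence read at 590 nm.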
TSHR ag – agonists of human thyroid stimulating hormone receptor. Potency, µM (top dose mostly 57.1 µM), for the others: at the top dose activation, actives largely listed as activators. hit rate 0.48% among 73,000. HEK293-CNG-TSHR cells (CNG channel as cAMP sensor), membrane potential dye, cAMP. P16473; active means well fitted activation curve with a large enough effect in the main read-out, with a control signal flat, not every such curve was filed as active; inconclusive means small, poorly fitted or top-dose-only effect, or a change in a side signal; inactive means no such curve, though single readings can be large or run the other way; % of control where 0% means no effect;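 further: the control signal comes from parental cells without the receptor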
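cAMP rise detected as CNG-channel membrane depolarization by fluorescent dye (emission 590 nm), 30 min after compound, following 60 min dye loading containing 100 uM RO 20-1724 at room temperature. Cells: TSHR/CNG HEK 293, with parental CNG HEK 293 as control.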
FLuc inh – blocks Photinus pyralis firefly luciferase activity | P08659 | purified firefly luciferase, luminescence, 8 min | Potency, µM (top dose mostly 57.1 µM), inactives show at the highest dose activity change, negative = inhibition, hits mostly inhibitors | hit rate 2.2% among 72,000; further: on the % scale 0 is the no-effect control and ±100 the full control effect; nearly all actives have a fitted effect of over 40% in size
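Inhibition of light generation by firefly luciferase from ATP and luciferin was profiled with concentration-response curves per sample, ATP held at 10 uM within the enzyme's linear range. Plates were read by luminescence after an 8-minute ambient incubation.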
PK Bst – modulators of Bacillus stearothermophilus pyruvate kinase; hit rate 1.2% among 51,000; purified pyruvate kinase, luminescence ATP production; ribose 5-phosphate activator present at AC10; Potency, µM; in the data active means potency below about 11 µM; inconclusive means mostly about 12 µM to 25 µM;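 the screen sought inhibitors and activators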;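 further: scaled between full activation by ribose 5 phosphate and full inhibition by luteolin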
An asterisk follows results filed as active; [ ] = remark or other dose. Unless noted, the call rests on the fitted dose curve; in most records, active means well fitted curve in the direction sought with a large enough effect; inconclusive means small, poorly fitted or top-dose-only effect, or another doubt; inactive means no such curve, though single readings can be large; an effect the other way counts as inactive or inconclusive. Potency means the concentration at half of the fitted maximal effect.

`COC(=O)NC(/C(C(=O)OC)=C(\C)NCc1ccccc1)c1ccco1` (stereo not given) gave HEK293 cAMP cs 0%[11.4 µM] and TSHR ag -3%[11.4 µM].
Screening c1ccc2nc(-c3nc4ccccc4o3)ccc2c1 returned GBA mod inconclusive, HEK293 cAMP cs 9%, TSHR ag 20%, FLuc inh 1.3µM* and PK Bst 1.5*.
`CC1=C(C(=O)OCCOC(C)C)C(c2cc3c(cc2Br)OCO3)C2=C(CCCC2=O)N1` (stereo not given) gave GBA mod 11*, HEK293 cAMP cs -3%, TSHR ag -4%, FLuc inh 2% and PK Bst >57.
For Cc1nc2cnc(N3CCN(C)CC3)nc2n(C2CC2)c1=O the results were HEK293 cAMP cs 2%, TSHR ag -3% and FLuc inh 1%[11.4 µM].
For CCC(C)C(=O)N1CCc2cc(-c3csc(N)n3)ccc21 (stereo not given) the results were GBA mod inconclusive, HEK293 cAMP cs -7%, TSHR ag -9%, FLuc inh 10µM* and PK Bst 8.1*.
For Cc1cccc([C@@H]2CN(C)CCc3c2cc(O)c(O)c3Cl)c1 the results were HEK293 cAMP cs 25µM*, TSHR ag inconclusive and FLuc inh -1%.
For CC(C)Oc1ccc(NC(=O)Oc2ccccc2)cc1 the results were HEK293 cAMP cs 7%[11.4 µM], TSHR ag 9%[11.4 µM] and FLuc inh 13µM*.
Screening O=C(c1cnccn1)N1CCC2(CC1)CCN(c1cccc(-c3ccccc3)c1)CC2 returned HEK293 cAMP cs 28%, TSHR ag 28% and FLuc inh 0%[11.4 µM].
O=C(NC1CCCCC1)C(c1ccco1)N(Cc1cccs1)C(=O)Cn1nnc2ccccc21 (stereo not given) was read as GBA mod >77, HEK293 cAMP cs 16µM*, TSHR ag inconclusive, FLuc inh 3% and PK Bst >57.
COC(=O)c1ccc(C(NC(=O)OCc2ccccc2)/C(=C/[C@@H](C)C(=O)NCc2ccc(OC)c(O)c2)c2cccnc2)cc1 (stereo not given in full) was read as HEK293 cAMP cs 25% and TSHR ag 29%.
Cc1cc2c(nc1C)CCCN2C[C@@H](O)CN1CCN(C)CC1 was read as HEK293 cAMP cs 1%[11.4 µM], TSHR ag -2%[11.4 µM] and FLuc inh 2%[11.4 µM].
Screening Cc1cc(C)cc(Nc2ncc3c(n2)CCCC3=O)c1 returned GBA mod >77, HEK293 cAMP cs inconclusive, TSHR ag inconclusive and FLuc inh 13µM*.
For Cc1cc(C)c(/C=C2/C(=O)Nc3ccccc32)[nH]1 the results were HEK293 cAMP cs 1.6µM*, TSHR ag inconclusive and FLuc inh -5%.
c1ccc(-c2nnn(C34CC5CC(CC(C5)C3)C4)n2)cc1 was read as HEK293 cAMP cs 19%, TSHR ag 32µM* and FLuc inh -6%.
Cc1cnc(CNc2cc(-c3cccnc3)ncn2)cn1 was read as HEK293 cAMP cs 22%, TSHR ag 0% and FLuc inh -2%[2.29 µM].
Screening CC(=O)NCCNc1nc(-c2ccccc2C)nc2ccccc12 returned HEK293 cAMP cs 22%, TSHR ag 8% and FLuc inh 1%[2.29 µM].
Screening Cc1sc2ncnc(Sc3nnnn3-c3ccccc3)c2c1C returned GBA mod 9.2*, HEK293 cAMP cs inconclusive, TSHR ag inconclusive, FLuc inh -37% and PK Bst >57.
`Cc1ccnc(NC(=O)CCC2CCCCC2)c1` gave GBA mod inactive, HEK293 cAMP cs inconclusive, TSHR ag inconclusive and FLuc inh 20µM*.
O=C1c2ccccc2NC(c2ccc3c(c2)OCO3)N1O (stereo not given) was read as GBA mod >77, HEK293 cAMP cs -3%, TSHR ag -1%, FLuc inh -9% and PK Bst >57.
O=c1c(-c2ccc(F)cc2)nc2cnc(N3CCNCC3)nc2n1Cc1ccc(F)cc1 was read as HEK293 cAMP cs inconclusive, TSHR ag inconclusive and FLuc inh 1%[11.4 µM].
For C=C1CC[C@@H](O)C/C1=C/C=C1\CCC[C@]2(C)[C@@H]1CC[C@H]2[C@@H](C)/C=C\[C@@H](C)C(C)C the results were HEK293 cAMP cs 3%, TSHR ag 13% and FLuc inh 2%[11.4 µM].
Screening COc1ccc(C(=O)N2CCC3(CCN(Cc4ccccc4)CC3)CC2)cc1 returned HEK293 cAMP cs inconclusive, TSHR ag inconclusive and FLuc inh -1%[11.4 µM].
